This is a sample that favours compounds with a hit; in the whole collection about 4.5% have one here.
Mtb FBA inh = Mtb FBA enzyme inhibitors, primary screen, biochemical, fluorescence, strain H37Rv; Fructose-bisphosphate aldolase (Mycobacterium tuberculosis (strain ATCC 25618 / H37Rv)), …; purified M. tuberculosis FBA, fluorescence read-out; inhibition, % at 1 µM; actives 2.3% (n = 360,000); AID 588726, 2011; in the data active = inhibition above about 27%;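 note: 0% = vehicle and 100% = reference inhibitor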
Target sequence (P9WQA3 whole entry, looked up): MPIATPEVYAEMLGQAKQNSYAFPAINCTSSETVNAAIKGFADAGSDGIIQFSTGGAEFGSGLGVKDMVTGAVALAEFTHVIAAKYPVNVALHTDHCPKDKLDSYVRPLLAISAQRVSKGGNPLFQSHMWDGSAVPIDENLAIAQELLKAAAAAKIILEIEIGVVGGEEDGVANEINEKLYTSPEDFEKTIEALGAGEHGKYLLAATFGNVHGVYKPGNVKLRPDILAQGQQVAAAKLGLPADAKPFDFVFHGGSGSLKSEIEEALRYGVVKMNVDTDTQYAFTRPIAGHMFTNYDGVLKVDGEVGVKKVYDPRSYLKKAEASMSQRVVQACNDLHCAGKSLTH
PrPC surface inh = inhibitors of human cell surface prion protein PrPC, primary screen, cell-based, TR-FRET; Major prion protein (Homo sapiens), P04156; TR-FRET read-out; inhibition, % at 13.8 µM; actives 0.43% (n = 370,000); in the data active = inhibition above about 24%; note: 0% = median of the test wells and 100% = reference compound wells
BJeLR viability = MLPCN primary cell-based screen for lethality selective to Ras in HRASV12 cells; BJeLR (HRASV12) viability, CellTiter-Glo ATP luminescence, 48 h; inhibition, % (no concentration beside the values); actives 0.17% (n = 300,000); AID 1554, 2009; in the data active = inhibition above about 50%
PfHsp40 yeast = rescue of yeast from PfHsp40 toxicity, primary screen, S. cerevisiae, ATP luminescence. S. cerevisiae expressing PfHsp40, growth rescue. growth rescue, % at 12.5 µM. actives 0.68% (n = 340,000). AID 504582, 2011; in the data active = growth rescue above about 28%, passing the limit was not always enough;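 note: yeast W303a lacking pdr1 and pdr3 grown in galactose medium; growth measured after three days at 30 °C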
GDH-TPI counter = GDH-TPI coupling enzyme inhibitors, primary screen, artefact control for M. tuberculosis FBA inhibitor project, biochemical, absorbance, full deck; GDH-TPI coupled enzyme counterscreen, NADH absorbance; inhibition, % at 4.8 µM; actives 1.2% (n = 360,000); AID 588335, 2011; in the data active = inhibition above about 30%;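 note: 0% = DMSO wells and 100% = wells lacking the enzyme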
PrP 5UTR inh = inhibition of PrP 5' UTR reporter expression; inhibition, % (test concentration not listed); actives 0.35% (n = 340,000); cell-based PrP 5' UTR mRNA reporter, plate reader; AID 488862, 2010; in the data active = inhibition above about 52%; note: 0 = median of the neutral control wells
PrP 5UTR single = prion 5' UTR mRNA inhibition, cherry-pick retest; inhibition, % at 2.5 µM; AID 504592, 2011; cell-based prion protein 5' UTR reporter, plate reader; shares compounds with PrP 5UTR inh; actives 48% (n = 1,100); in the data active = inhibition above about 54%
* = called active by the depositor; ? = inconclusive; . = no result shown.

SMILES	Mtb FBA inh	PrPC surface inh	BJeLR viability	PfHsp40 yeast	GDH-TPI counter	PrP 5UTR inh	PrP 5UTR single
CCc1ccc(/C=C2\SC(=S)N(CCCC(=O)Nc3ccccn3)C2=O)cc1	-2	-2	-9	1	15	57*	55*
N#CC1=C(N)OC2=C(CCc3ccccc32)C1c1ccccc1 (stereo not given)	6	0	33	7	17	58*	90*
CN(C)c1cc(NC(=O)CNC(C)(C)C)c2ccccc2n1	22	-3	-5	1	1	-5	.
C=C1CC[C@H](O)C/C1=C/C=C1\CCC[C@]2(C)[C@@H]([C@H](C)/C=C/[C@H](C)C(C)C)CC[C@@H]12	5	9	.	1	2	-4	.
COc1cc(-c2noc(C)c2-c2ccc(N(C)C)nc2)cc(OC)c1OC	2	3	41	0	10	67*	90*
CCCn1c(=N)c(S(=O)(=O)c2ccccc2)cc2c(=O)n3ccccc3nc21	21	-5	-2	-1	6	11	.
O=S1(=O)CC2c3ccccc3CN2CN1Cc1ccccc1 (stereo not given)	.	-4	.	.	.	.	.
CC(/C=C1\SC(=O)N(CCCC(=O)O)C1=O)=C\c1ccccc1	-2	-1	1	-1	6	83*	86*
CCOc1ccccc1C1CC(=O)Nc2cc3c(cc21)OCCO3 (stereo not given)	-3	18	31	-2	3	56*	84*
Cn1c2ccccc2c(=O)c2cc(C#Cc3cccc(N)c3)ccc21	8	.	.	-1	15	-45	.
Cc1cn([C@H]2C[C@H](O)[C@@H](CCC(=O)NCCc3c[nH]c4ccccc34)O2)c(=O)[nH]c1=O	-1	2	.	2	7	59*	-54
CC1CCCC=CC2CC(OC(=O)CN(C)C)CC2C(O)C=CC(=O)O1 (stereo not given)	0	90*	.	0	0	81*	90*
COc1cccc(-c2ccc3ncnc(NCc4cc(C)cs4)c3c2)c1	6	-9	.	?	13	61*	-3
COC(=O)C1=CN(C2CC2)C=C(C(=O)OC)C1c1ccc(C(F)(F)F)cc1	25	5	9	0	-1	-11	.
CCOc1ccc(Nc2nc(N)c3ccccc3n2)cc1	2	5	38	-7	-4	56*	41
COc1ccc(C(=O)NN(C)c2nc(C(F)(F)F)nc3ccccc23)cc1	-3	8	60*	1	5	71*	90*
O=C1C=C(Nc2cccc3cccnc23)c2ccccc2C1=O	1	-18	45	-1	-5	64*	-36
CC(C)c1nnc(NC(=O)CSc2nnc(NC(=O)c3c(F)cccc3F)s2)s1	-5	-3	1	0	1	79*	-2
CCOc1ccc(OCC(=O)Nc2nccs2)cc1	3	.	36	0	8	58*	37
Cc1cc2ccccc2n1CCNC(=O)C(C)C	4	5	4	0	6	31	.
CCCCCOC(=O)c1[nH]c2c(c1C)C(=O)CC(c1ccco1)C2 (stereo not given)	-1	.	26	1	1	59*	79*
Cc1cc(C)c(C#N)c(SCc2nnc(-c3ccccc3)o2)n1	6	3	1	1	9	68*	67*
CC(=O)OC1CC(OC2C(O)CC(OC3C(O)CC(OC4CCC5(C)C(CCC6C5CCC5(C)C(C7=CC(=O)OC7)C(O)CC65O)C4)OC3C)OC2C)OC(C)C1OC1OC(CO)C(O)C(O)C1O (stereo not given)	4	0	.	2	0	94*	68*
COc1cc(C2/C(=C(\O)c3ccc4c(c3)OCCO4)C(=O)C(=O)N2Cc2ccco2)ccc1O (stereo not given)	6	-7	14	0	9	-4	.
O=C(CCN1C(=O)S/C(=C\C=C\c2ccccc2)C1=O)Nc1ccc(O)cc1	-1	-2	-4	1	25	-64	.
SMILES	Mtb FBA inh	PrPC surface inh	BJeLR viability	PfHsp40 yeast	GDH-TPI counter	PrP 5UTR inh	PrP 5UTR single
O=C(Nc1ccccc1C(=O)NCc1ccccc1)c1ccccc1	3	2	.	0	-7	-13	.
Cc1ccc(N2CCCCn3c2nc2c3c(=O)n(CC(=O)O)c(=O)n2C)cc1	2	-2	-7	0	12	58*	-5
Cc1ccc(Sc2c(CO)c(-c3ccccc3)nn2C)cc1	5	19	29	2	6	73*	84*
COc1ccc(OCC(=O)Nc2nccs2)cc1	2	9	27	-1	-3	24	.
CCCCN1C=CC(=C2C(=O)c3ccccc3C2=O)C=C1	0	-29	65*	-4	3	87*	92*
CCOC(=O)C1=C[C@@H](c2ccccc2)N(S(=O)(=O)c2ccc(C)cc2)[C@H]1c1ccc(F)cc1	-1	4	.	.	.	.	.
COC(=O)c1[nH]c2c(c1C)C(=O)CC(c1cccc(OC)c1)C2 (stereo not given)	1	7	43	-1	-1	74*	88*
CCOC(=O)[C@@]12CN(C(=O)OC(C)(C)C)CC=C1N(Cc1ccc(OC)cc1)C(=O)[C@H]2CC(=O)NCc1ccc(C)o1	.	-2	.	.	.	.	.
Cc1ccc(C)c(NC(=O)Cn2nnc(-c3ccncc3)n2)c1	.	-5	.	.	.	.	.
CC(=O)OC1CC2(O)C3CCC4CC(O)CCC4(C)C3CCC2(C)C1C1=CC(=O)OC1 (stereo not given)	-2	3	.	-1	1	86*	80*
Cc1ccccc1-n1c(O)c(/C=N/c2nccs2)c(=O)[nH]c1=O	2	12	-5	0	-4	-14	.
C#CCn1c(=NC(=O)c2ccccc2[N+](=O)[O-])sc2cc(S(C)(=O)=O)ccc21	3	0	-34	-2	11	-28	.
C[C@H]1O[C@@H](OC2CC[C@]3(C=O)[C@H]4CC[C@]5(C)[C@@H](C6=CC(=O)OC6)CC[C@]5(O)[C@@H]4CC[C@]3(O)C2)CC2OC(C)(C)OC21 (stereo not given in full)	1	-4	69*	1	6	84*	85*
Cc1nc2c(-c3ccccc3)cnn2c(N)c1-c1ccccc1	12	9	5	12	2	65*	10
CN(CCc1ccccc1)C(=O)c1cccc(NC(=O)Cc2cccc(NC(=O)C3CCCN(C(=O)C4CC4)C3)c2)c1 (stereo not given)	4	1	.	-1	6	53*	-59
C/C(=N\NC(=O)c1ccccc1)c1ccc2c(c1)OCO2	1	1	2	0	-6	-48	.
O=C(Nc1c(C(=O)Nc2ccccc2)cnn1-c1ccccc1)c1ccco1	0	1	1	-1	4	-16	.
CC(=O)Oc1ccc2c(=O)c(-c3ccccc3)coc2c1	15	8	3	1	0	-69	.

Screens (PubChem)
